Holding throughout (experiment): yeast three-hybrid, YBZ-1, SC-Leu-His + 0.5 mM 3-AT, 4 days
Common to all, as to conditions: tags: N-Gal4 AD-HA kept; label: inside an RPR1-promoter hybrid RNA with tandem MS2 sites; ssRNA

One test concerns the target PUM1 PUF domain R5-WHG (Homo sapiens, UniProt Q14671 828-1176, C1007W;R1008H;Q1011G). The gist of the method: (§1)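 Sequencing with Illumina followed PCR amplification of the repeat regions from transformants grown four days on SC-Leu (input) or SC-Leu-His + 0.5 mM 3-AT (selection). The transformants were strain YBZ-1 with a LexA–MS2 coat fusion and a HIS3 reporter, carrying Pumilio-1 PUF domain libraries and matching RNA elements. The interaction score is the log change in variant frequency from input to selection, computed in log2 with a pseudocount of 1 for absent variants.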

In another test the target is T1, PUM1 PUF domain R6-LWS (Homo sapiens, UniProt Q14671 828-1176, N1043L;Y1044W;Q1047S).
T1 sequence: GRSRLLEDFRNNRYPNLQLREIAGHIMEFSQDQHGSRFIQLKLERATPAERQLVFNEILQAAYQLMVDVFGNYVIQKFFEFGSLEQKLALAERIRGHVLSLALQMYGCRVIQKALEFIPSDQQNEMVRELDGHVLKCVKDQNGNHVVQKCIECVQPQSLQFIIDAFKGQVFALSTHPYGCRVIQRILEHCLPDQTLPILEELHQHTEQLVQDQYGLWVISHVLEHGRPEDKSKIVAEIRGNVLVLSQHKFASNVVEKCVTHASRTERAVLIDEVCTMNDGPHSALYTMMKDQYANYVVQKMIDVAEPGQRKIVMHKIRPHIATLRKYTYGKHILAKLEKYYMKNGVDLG
The gist of the method: as §1

Another test concerns the target PUM1 PUF domain R3-GRA (Homo sapiens, UniProt Q14671 828-1176, C935G;Q939A). The gist of the method: as §1
A further test addresses PUM1 PUF domain R3-RCA (Homo sapiens, UniProt Q14671 828-1176, C935R;R936C;Q939A). Put shortly:
as §1

A further test addresses PUM1 PUF domain R8-NYP (Homo sapiens, UniProt Q14671 828-1176, Q1126P). The gist of the method: as §1
The next test concerns the target PUM1 PUF domain R5-GRH (Homo sapiens, UniProt Q14671 828-1176, C1007G;Q1011H). The gist of the method: as §1
For a further test, the target named is T2, PUM1 PUF domain R6-MFR (Homo sapiens, UniProt Q14671 828-1176, N1043M;Y1044F;Q1047R).
T2 sequence: T1 sequence with L216M, W217F, S220R
Put shortly: as §1

A further test concerns the target T3, PUM1 PUF domain R6-NYL (Homo sapiens, UniProt Q14671 828-1176, Q1047L).
T3 sequence: T1 sequence with L216N, W217Y, S220L
The gist of the method: as §1

For the next test, the target named is PUM1 PUF domain R8-CHK (Homo sapiens, UniProt Q14671 828-1176, N1122C;Y1123H;Q1126K). The gist of the method:
as §1

For the next test, the target named is PUM1 PUF domain R5-DIR (Homo sapiens, UniProt Q14671 828-1176, C1007D;R1008I;Q1011R). The gist of the method: as §1

Changes are numbered by the printed parent chain.

Consider “GGCUAGAACUAGUGGAUCCCCCGGCGCCCGGCGGCUCGAGCCCGGGUAAGUGUGAAUAGUCUGCAUGCCGCCGGGCGCCAUGCCUGCAGGUCGACUCUAGAAAACAUG”, for which the binding signal with PUM1 PUF domain R5-WHG is 2.58 log2 enrichment (interaction score).

In the case of “GGCUAGAACUAGUGGAUCCCCCGGCGCCCGGCGGCUCGAGCCCGGGUAAGUGAAAAUAGUCUGCAUGCCGCCGGGCGCCAUGCCUGCAGGUCGACUCUAGAAAACAUG”, the binding signal in the test with PUM1 PUF domain R6-LWS is 4.85 log2 enrichment (interaction score).

In the case of “GGCUAGAACUAGUGGAUCCCCCGGCGCCCGGCGGCUCGAGCCCGGGUAAGUGUAAUUAGUCUGCAUGCCGCCGGGCGCCAUGCCUGCAGGUCGACUCUAGAAAACAUG”, the binding signal is 0.97 log2 enrichment (interaction score) with PUM1 PUF domain R3-GRA and 3.42 log2 enrichment (interaction score) with PUM1 PUF domain R3-RCA.

For “GGCUAGAACUAGUGGAUCCCCCGGCGCCCGGCGGCUCGAGCCCGGGUAAGUGUAAAUAGUCUGCAUGCCGCCGGGCGCCAUGCCUGCAGGUCGACUCUAGAAAACAUG”, the binding signal with PUM1 PUF domain R3-GRA is 2.35 log2 enrichment (interaction score); in the test with PUM1 PUF domain R8-NYP, 3.16 log2 enrichment (interaction score); with PUM1 PUF domain R5-GRH, 3.97 log2 enrichment (interaction score); in the test with PUM1 PUF domain R6-MFR it was 6.1 log2 enrichment (interaction score); in the test with PUM1 PUF domain R6-NYL it was 5.52 log2 enrichment (interaction score); with PUM1 PUF domain R6-LWS it was 6 log2 enrichment (interaction score).

Consider “GGCUAGAACUAGUGGAUCCCCCGGCGCCCGGCGGCUCGAGCCCGGGUAAGCGUAAAUAGUCUGCAUGCCGCCGGGCGCCAUGCCUGCAGGUCGACUCUAGAAAACAUG”, for which the binding signal in the test with PUM1 PUF domain R8-CHK was 3.49 log2 enrichment (interaction score).

For “GGCUAGAACUAGUGGAUCCCCCGGCGCCCGGCGGCUCGAGCCCGGGUAAGUGUAAGUAGUCUGCAUGCCGCCGGGCGCCAUGCCUGCAGGUCGACUCUAGAAAACAUG”, the binding signal in the test with PUM1 PUF domain R3-GRA is 1.12 log2 enrichment (interaction score).

For the sequence “GGCUAGAACUAGUGGAUCCCCCGGCGCCCGGCGGCUCGAGCCCGGGUAAGUGUUAAUAGUCUGCAUGCCGCCGGGCGCCAUGCCUGCAGGUCGACUCUAGAAAACAUG”, the binding signal with PUM1 PUF domain R5-WHG is 4.56 log2 enrichment (interaction score); with PUM1 PUF domain R5-GRH, 4.85 log2 enrichment (interaction score).

Consider “GGCUAGAACUAGUGGAUCCCCCGGCGCCCGGCGGCUCGAGCCCGGGUAAGUGUCAAUAGUCUGCAUGCCGCCGGGCGCCAUGCCUGCAGGUCGACUCUAGAAAACAUG”, for which the binding signal in the test with PUM1 PUF domain R5-WHG was 2.14 log2 enrichment (interaction score); with PUM1 PUF domain R5-GRH, 2.47 log2 enrichment (interaction score); with PUM1 PUF domain R5-DIR, 3.11 log2 enrichment (interaction score).

(Values after publication PMC8384837, “Expanding the binding specificity for RNA recognition by a PUF domain”.)
